Source: PubChem
Shown are actives, neighbours in structure and some others; about 2.9% of the full set was active somewhere.
PAFAH2 inh – inhibitors of human PAFAH2. Q99487. recombinant PAFAH2, FP-rhodamine activity probe, fluorescence polarization. inhibition, % at 3.39 µM. 340,000 compounds, 0.99% hits. AID 492956;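 active = inhibition above the mean over all tested compounds plus 3 SD, cut at about 30% in these data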;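 note: inhibitors block probe labeling of enzyme so polarization drops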
PAFAH1B2 FP inh – blocks human PAF acetylhydrolase 1b catalytic subunit 2 | recombinant PAFAH1B2, FP-rhodamine activity probe, fluorescence polarization | inhibition, % at 3.39 µM | 340,000 compounds, 1.2% hits | P68402 | AID 492953;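 active = inhibition above the mean of all tested compounds plus 3 SD, cut at about 24% in these data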
Target sequence (P68402 whole entry, looked up): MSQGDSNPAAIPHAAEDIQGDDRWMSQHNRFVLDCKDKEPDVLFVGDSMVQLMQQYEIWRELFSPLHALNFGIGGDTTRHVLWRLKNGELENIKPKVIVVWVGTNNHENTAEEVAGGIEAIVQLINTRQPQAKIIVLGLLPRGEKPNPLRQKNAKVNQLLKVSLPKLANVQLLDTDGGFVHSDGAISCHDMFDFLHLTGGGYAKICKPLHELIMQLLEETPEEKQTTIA
PAFAH1B3 inh – PAFAH1B3 (human) inhibition; recombinant PAFAH1B3, FP-rhodamine probe, fluorescence polarization; 340,000 compounds, 0.28% hits; Q15102; inhibition, % at 3.39 µM;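 active = inhibition above the screen-wide average of all tested compounds plus 3 SD, cut at about 25% in these data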
Target sequence (Q15102 whole entry, looked up): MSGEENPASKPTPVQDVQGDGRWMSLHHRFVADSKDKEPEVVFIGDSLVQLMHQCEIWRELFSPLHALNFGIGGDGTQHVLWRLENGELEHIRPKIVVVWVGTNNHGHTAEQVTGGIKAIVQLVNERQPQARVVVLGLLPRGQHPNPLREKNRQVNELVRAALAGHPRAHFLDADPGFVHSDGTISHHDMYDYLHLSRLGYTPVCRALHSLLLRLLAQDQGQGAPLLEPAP
ZTA DNA inh – ZTA (EBV) inhibition in EBNA-1 counter-screen; inhibition, % at 11 µM; AID 2234; 320,000 compounds, 0.15% hits; ZTA-DNA binding, fluorescence polarization; in the data active = inhibition above about 33%
pPAFAH inh – inhibitors of human plasma PAF acetylhydrolase (pPAFAH); recombinant pPAFAH, FP-rhodamine probe fluorescence polarization; inhibition, % at 3.39 µM; 330,000 compounds, 1.5% hits; AID 463082;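 active = inhibition above the mean inhibition across the screen plus 3 SD, cut at about 25% in these data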;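 note: inhibitors block binding of the rhodamine activity-based probe so polarization drops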
EBNA-1 inh – blocks EBNA-1 binding to DNA. EBNA-1 DNA binding, fluorescence polarization. inhibition, % at 14.8 µM. 300,000 compounds, 0.34% hits. AID 1950; in the data active = inhibition above about 28%
A number is an active result; – = inactive; · = no result shown.

SMILES	PAFAH2 inh	PAFAH1B2 FP inh	PAFAH1B3 inh	ZTA DNA inh	pPAFAH inh	EBNA-1 inh
C[C@H](CO)N1C[C@H](C)[C@@H](CN(C)S(=O)(=O)c2ccc(F)cc2)Oc2c(NC(=O)Nc3ccc(C(F)(F)F)cc3)cccc2C1=O	–	24.3	–	·	–	·
COc1ccc(/C=C2\SC(=S)N(C(Cc3ccccc3)C(=O)O)C2=O)cc1 (configuration not stated)	–	–	–	·	·	·
Oc1ccc(-c2n[nH]c(=S)n2Cc2ccccc2)cc1	–	24.6	–	–	–	–
O=C(CCN1C(=O)/C(=C\C=C\c2ccccc2)SC1=S)Nc1cccc(C(=O)O)c1	–	–	–	–	28.5	–
S=c1[nH]nc(-c2ccncc2)n1Cc1ccccc1	–	–	–	–	–	–
CN(C)C(=O)NC1CCCCCCCCCCC1	–	36	–	–	–	–
O=C(O)CC/C(=N/NC(=O)CNC(=O)Cc1ccc(Cl)cc1)c1ccccc1	–	24	–	–	–	–
CC(=O)c1ccc(Sc2nnnn2-c2ccccc2)c([N+](=O)[O-])c1	–	–	–	–	–	–
CC1Sc2ccc(C(=O)OCc3ccccc3Cl)cc2NC1=O (configuration not stated)	–	–	–	–	29	–
Cc1ccc(OCCC(=O)OCC(=O)NCCc2ccccc2)cc1	–	–	–	–	–	–
Cc1ccc(NC(=O)CSc2ncc(S(=O)(=O)c3ccccc3)c(=O)[nH]2)cc1C	–	–	–	–	–	–
CN(C)S(=O)(=O)c1ccc(N=Cc2c(C(F)(F)F)[nH]n(C)c2=O)cc1	–	–	–	–	–	–
O=C(Cc1cccc2ccccc12)NN1C(=O)/C(=C\c2cccnc2)SC1=S	–	–	–	–	–	–
CCN(CC)S(=O)(=O)c1cccc(C(=O)NCC2CCCCC2)c1	–	–	–	–	–	–
CS(=O)(=O)Nc1ccccc1C(=O)Nc1cc(Cl)cc(Cl)c1	–	–	–	–	28	–
CC(=O)c1ccc(OC(=O)c2nc(-c3ccccc3)oc2C)cc1	–	–	–	–	–	–
CCN(C(=O)CSc1nnc(-c2ccc3c(c2)OCO3)o1)C1CCS(=O)(=O)C1 (configuration not stated)	–	31.9	–	–	–	·
O=C(COC(=O)c1ccco1)NCCNC(=O)COC(=O)c1ccco1	–	–	–	–	–	–
COc1ccc(NC(=O)COC(=O)[C@@H](NC(=O)c2c(F)cccc2F)C(C)C)cc1	–	–	–	–	–	–
O=C(CSc1nc2c([nH]c3ccccc32)c(=O)n1-c1cccc(Cl)c1)N1CCOCC1	–	–	–	–	–	37
CC(C)CCSc1nnc(N)s1	–	–	–	–	–	–
CN(C)CCn1cnc2c(c1=N)C(c1ccccc1)c1ccc3ccccc3c1O2 (configuration not stated)	–	–	–	–	–	–
CCOc1ccc(N2C(=O)C(c3ccccc3)=C(c3nc4ccccc4s3)C2NC(C)=O)cc1 (configuration not stated)	–	–	–	–	26	–
N#Cc1ccc(CN2C(=O)NC3(CCCCCC3)C2=O)cc1	–	–	–	–	–	–
Cc1ccc(N(CC(=O)NCCSc2ccccn2)S(=O)(=O)c2ccc(F)cc2)cc1	–	–	–	–	–	–
SMILES	PAFAH2 inh	PAFAH1B2 FP inh	PAFAH1B3 inh	ZTA DNA inh	pPAFAH inh	EBNA-1 inh
O=C(NN=C1CCCC1)c1cc(Br)ccc1O	–	–	–	–	30	–
CCN=C1S/C(=C\c2cn(CC)c3ccccc23)C(=O)N1CC	–	–	–	–	–	–
CNc1cncc(C(=O)O)c1	–	–	–	–	–	42.0
O=C(COC(=O)CC1CC2CCC1C2)NC(=O)NCc1ccco1 (configuration not stated)	–	25	–	–	–	–
CCc1ccc(S(=O)(=O)/N=C2\C=C(NS(=O)(=O)c3ccccc3)C(=O)c3ccccc32)cc1	34.1	–	–	·	·	·
Cc1ccc(S(=O)(=O)CCC(=O)Oc2ccc(-c3nnco3)cc2)cc1	–	–	–	–	29.5	–
CN(C)c1ccc(C(=O)OCC(=O)Nc2ccc(S(N)(=O)=O)cc2)cc1	–	–	–	44.1	–	34.4
CCOc1ccc(S(=O)(=O)N2CCCCC2)cc1NC(=O)CN1C(=O)NC(C)(c2ccc(C)cc2)C1=O (configuration not stated)	–	–	–	–	27.2	–
Cc1ccc(C(=O)CN(C(=O)c2ccc(Cl)c(Cl)c2)N2C(=O)C3CCCCC3C2=O)cc1C (configuration not stated)	–	–	–	–	–	–
C/C(=N\NC(=O)c1ccc(Br)cc1)c1cccc(NC(=O)c2cccnc2)c1	–	–	–	–	–	–
COc1ccc(NS(=O)(=O)c2cccc(C(=O)N3CCCCCC3)c2)cc1	–	–	–	–	31.1	–
O=C(CCN1C(=O)S/C(=C\c2ccccc2)C1=O)Nc1ccc(O)cc1C(=O)O	–	–	–	–	–	–
Cc1c(C(=O)OCC2CCCO2)[nH]c2c1C(=O)CC(c1ccco1)C2 (configuration not stated)	–	–	–	–	25	–
CC(=C\c1ccccc1)/C=C1/SC(=O)N(CCCC(=O)Nc2ccc(C(=O)O)cc2)C1=O	–	–	–	–	–	–
CC1CC(C)CN(CC(=O)N2CCOCC2)C1 (configuration not stated)	–	–	–	–	–	–
CCCC(=O)Nc1sc(-c2ccccc2)c(-c2ccccc2)c1C(=O)O	–	42.4	–	–	–	–
Cc1nn(CC(=O)N(C)C2(C#N)CCCCC2)c(C)c1[N+](=O)[O-]	–	–	–	–	–	·
Cc1ccc(C(=O)CSC2=C(C#N)C(c3ccco3)CC(=O)N2)c(C)c1 (configuration not stated)	–	–	–	–	28.3	–
CCC(=O)Nc1nc(C)c(-c2csc(Nc3ccc(C(=O)O)cc3)n2)s1	–	–	–	·	·	·
CC1(C)CC(=O)C=C(c2cccc(Br)c2)C1	–	–	–	–	–	·
Cc1ccc(SCc2nc3ncccn3c2Br)cc1	·	·	·	–	–	–
O=C(NCc1ccc2c(c1)OCO2)c1ccc(COc2cc(Cl)ccc2Cl)o1	–	–	–	–	–	–
Cc1cc(-c2onc3ccc(Cl)cc23)ccc1O	–	–	–	–	–	–
